“And” between values parts separate entries of the source, which are not always exact repeats. Equal values may be shown once. Records with an inconclusive call do not appear. The source made the active and inactive calls. Unless noted, the call rests on the fitted dose curve; in most records, active means well fitted curve in the direction sought with a large enough effect in the repeat runs; inconclusive means weak or mixed curves; inactive means no such curve, though single readings can be large; an effect the other way counts as inactive or inconclusive.
How the values were obtained:
[1] = qHTS assay to test for compound auto fluorescence at 535 nm (green) in HEK293 cells (AID 720680)
[2] = qHTS assay to test for compound auto fluorescence at 460 nm (blue) in HEK293 cell free culture (AID 720681)
Outline: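 Test compounds were pinned into cell-free culture medium (DMEM with 10% FBS) and fluorescence was read directly at Ex/Em 405/460 nm. Signals were expressed as fluorescence equivalents of triamterene, with DMSO vehicle as control.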

[3] = qHTS assay to test for compound auto fluorescence at 535 nm (green) in HEK293 cell free culture (AID 720682)
Outline: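 Green-channel intensity (Ex/Em 485/535 nm) was recorded from compound-treated wells containing only DMEM with 10% FBS. Fluorescein provided the equivalency standard.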

[4] = qHTS assay to test for compound auto fluorescence at 590 nm (red) in HepG2 cell free culture (AID 720684)
Outline: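 Red fluorescence (540 nm excitation, 590 nm emission) was measured after compound transfer into cell-free MEM supplemented with 10% FBS. Values are equivalencies against Rose Bengal sodium.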

[5] = qHTS assay to test for compound auto fluorescence at 460 nm (blue) in HepG2 cell free culture (AID 720685)
Outline: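 Compound (23 nL) or DMSO pinned into cell-free MEM with 10% FBS; blue fluorescence read at 405/460 nm excitation/emission, expressed as auto-fluorescence equivalency to triamterene.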

[6] = qHTS assay to test for compound auto fluorescence at 535 nm (green) in HepG2 cell free culture (AID 720686)
[7] = qHTS assay to test for compound auto fluorescence at 460 nm (blue) in HepG2 cells (AID 720687)
Outline: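 Cells (2,000/well in MEM with 10% FBS) attached overnight at 37 C, then were exposed to compound or DMSO for 1 hr at 37 C, 5% CO2. Fluorescence read at Ex/Em 405/460 nm, expressed as triamterene-equivalent signal.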

[8] = biological target: Glucocorticoid receptor (Homo sapiens) (UniProt P04150); test: qHTS assay to identify small molecule agonists of the glucocorticoid receptor (GR) signaling pathway (AID 720691; active means well fitted activation curve with a large enough effect in the signal ratio in the repeat runs, not every such curve was filed as active; the % refers to the signal ratio); conditions: GR-bla HeLa, beta-lactamase reporter ratio, 18 h; activation: at 62.4 µM (top of the series)
Glucocorticoid receptor (Homo sapiens), sequence (P04150 whole entry, looked up): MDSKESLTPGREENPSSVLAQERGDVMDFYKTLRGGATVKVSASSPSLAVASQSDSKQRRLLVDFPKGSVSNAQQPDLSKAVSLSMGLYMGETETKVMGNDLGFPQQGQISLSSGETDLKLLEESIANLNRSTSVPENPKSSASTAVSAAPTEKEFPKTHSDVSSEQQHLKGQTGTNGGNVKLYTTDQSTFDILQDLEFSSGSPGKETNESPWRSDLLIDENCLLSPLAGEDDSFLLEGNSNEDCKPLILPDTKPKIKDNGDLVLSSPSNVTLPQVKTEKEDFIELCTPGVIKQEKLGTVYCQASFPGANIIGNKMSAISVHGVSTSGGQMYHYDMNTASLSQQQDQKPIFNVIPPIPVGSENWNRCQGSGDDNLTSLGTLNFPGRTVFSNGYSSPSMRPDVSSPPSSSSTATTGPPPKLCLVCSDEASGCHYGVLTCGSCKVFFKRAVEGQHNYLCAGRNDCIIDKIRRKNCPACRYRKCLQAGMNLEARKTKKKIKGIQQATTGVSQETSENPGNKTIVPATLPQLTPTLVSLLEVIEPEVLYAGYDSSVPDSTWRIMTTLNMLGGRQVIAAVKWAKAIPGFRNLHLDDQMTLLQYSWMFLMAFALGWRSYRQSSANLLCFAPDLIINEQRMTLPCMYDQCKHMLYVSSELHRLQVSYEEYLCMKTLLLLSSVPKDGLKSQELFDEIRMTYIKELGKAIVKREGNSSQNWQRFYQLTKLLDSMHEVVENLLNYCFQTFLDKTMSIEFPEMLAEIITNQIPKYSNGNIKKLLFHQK
Outline: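 qHTS in GR-bla HeLa cells: 4 h settling at 37 C/5% CO2, 18 h compound incubation at 37 C, 2 h LiveBLAzer B/G FRET substrate at room temperature, fluorescence intensity measured.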

[9] = biological target: Glucocorticoid receptor (Homo sapiens) (UniProt P04150); test: qHTS assay to identify small molecule antagonists of the glucocorticoid receptor (GR) signaling pathway (AID 720692; active means well fitted inhibition curve with a large enough effect in the signal ratio in the repeat runs, not every such curve was filed as active; the % refers to the signal ratio)
Outline: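 Inhibition of glucocorticoid signalling is measured in HeLa cells with a GRE-controlled beta-lactamase reporter; cells are co-treated with compound and 5 nM dexamethasone (final) for 18 h before FRET substrate readout.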

[10] = qHTS assay to identify small molecule antagonists of the glucocorticoid receptor (GR) signaling pathway - cell viability counter screen (AID 720693); further: nearly all actives have a fitted effect of over 55% in size
[11] = qHTS assay for identifying genotoxic compounds that show differential cytotoxicity against isogenic chicken DT40 cell lines with known DNA damage response pathways - wild type cell line (AID 743012); further: nearly all actives have a fitted effect of over 60% in size; further: potency means the concentration at half of the fitted maximal effect
Outline: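 First, wild type DT40 cells were plated at 300 per well and equilibrated about 0.5 h at 37 C/5% CO2. Next, compounds in DMSO were added and exposure lasted 40 h. Finally, CellTiter-Glo was added for 30 min at room temperature and luminescence recorded.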

[12] = qHTS assay to identify small molecule antagonists of the androgen receptor (AR) signaling pathway - cell viability counter screen (AID 743033; further: nearly all actives have a fitted effect of over 45% in size)
[13] = qHTS assay to identify small molecule antagonists of the androgen receptor (AR) signaling pathway using the MDA cell line - cell viability counter screen (AID 743041; further: nearly all actives have a fitted effect of over 45% in size)
Outline: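 MDA-kb2 AR-luc human breast carcinoma cells (MMTV-luciferase, AR/GR responsive) were treated with compounds plus R1881 agonist for 16 h at 37 °C. Viability was read as CellTiter-Fluor fluorescence in the same wells as the reporter assay.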

[14] = qHTS assay to test for compound auto fluorescence at 590 nm (red) in HEK293 cell free culture (AID 720683)
Outline: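 Tox21 10K library compounds were pinned into cell-free DMEM with 10% FBS and fluorescence was read at excitation 540 nm. Activity is expressed as Rose Bengal sodium equivalency.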

[15] = qHTS assay for identifying genotoxic compounds that show differential cytotoxicity against isogenic chicken DT40 cell lines with known DNA damage response pathways - Rev3 mutant cell line (AID 743014); further: nearly all actives have a fitted effect of over 55% in size
[16] = qHTS assay for identifying genotoxic compounds that show differential cytotoxicity against isogenic chicken DT40 cell lines with known DNA damage response pathways - Rad54/Ku70 mutant cell line (AID 743015); further: nearly all actives have a fitted effect of over 60% in size
[17] = biological target: Androgen receptor (Homo sapiens) (UniProt P10275); test: qHTS assay to identify small molecule antagonists of the androgen receptor (AR) signaling pathway (AID 743035; active means well fitted inhibition curve with a large enough effect in the signal ratio in the repeat runs, not every such curve was filed as active; the % refers to the signal ratio)
Androgen receptor (Homo sapiens), sequence (P10275 whole entry, looked up): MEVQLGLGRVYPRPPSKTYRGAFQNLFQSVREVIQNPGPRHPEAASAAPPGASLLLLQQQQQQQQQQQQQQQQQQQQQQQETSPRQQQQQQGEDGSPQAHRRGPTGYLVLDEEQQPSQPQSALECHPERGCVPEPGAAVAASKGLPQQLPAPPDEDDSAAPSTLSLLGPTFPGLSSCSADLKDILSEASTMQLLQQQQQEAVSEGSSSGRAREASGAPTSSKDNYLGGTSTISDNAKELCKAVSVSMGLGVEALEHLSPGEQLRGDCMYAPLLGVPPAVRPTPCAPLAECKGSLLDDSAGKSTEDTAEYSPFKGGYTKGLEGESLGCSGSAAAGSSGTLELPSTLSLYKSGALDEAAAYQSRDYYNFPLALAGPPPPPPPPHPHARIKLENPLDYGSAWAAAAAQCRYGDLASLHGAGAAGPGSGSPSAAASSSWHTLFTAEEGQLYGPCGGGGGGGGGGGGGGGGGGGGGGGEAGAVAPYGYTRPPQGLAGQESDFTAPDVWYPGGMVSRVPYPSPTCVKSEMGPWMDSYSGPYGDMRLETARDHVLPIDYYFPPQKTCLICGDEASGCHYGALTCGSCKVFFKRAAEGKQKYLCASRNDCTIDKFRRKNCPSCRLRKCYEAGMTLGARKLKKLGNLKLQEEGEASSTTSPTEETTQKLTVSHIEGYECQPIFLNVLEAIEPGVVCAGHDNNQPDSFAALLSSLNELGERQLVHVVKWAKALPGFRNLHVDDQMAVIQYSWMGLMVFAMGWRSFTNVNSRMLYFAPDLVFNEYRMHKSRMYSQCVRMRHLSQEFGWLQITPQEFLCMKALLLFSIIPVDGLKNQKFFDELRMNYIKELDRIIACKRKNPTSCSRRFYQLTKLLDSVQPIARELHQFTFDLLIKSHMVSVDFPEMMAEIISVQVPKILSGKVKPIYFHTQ
Outline: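 Beta-lactamase FRET read (2 h RT incubation with LiveBLAzer B/G) following 16 h of compound plus R1881 treatment of AR-UAS-bla HEK293 cells, which had been pre-incubated 4 h at 37C.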

[18] = biological target: Androgen receptor (Homo sapiens) (UniProt P10275); test: qHTS assay to identify small molecule agonists of the androgen receptor (AR) signaling pathway (AID 743036; active means well fitted activation curve with a large enough effect in the signal ratio in the repeat runs, with a control signal flat, not every such curve was filed as active; the % refers to the signal ratio)
Outline: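 Cell-based FRET reporter assay: HEK293 line with a UAS-beta-lactamase construct, compounds added in DMSO, 16 h exposure at 37C, then 2 h substrate step at room temperature and fluorescence intensity read.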

[19] = biological target: Androgen receptor (Homo sapiens) (UniProt P10275); test: qHTS assay to identify small molecule antagonists of the androgen receptor (AR) signaling pathway using the MDA cell line (AID 743042; further: nearly all actives have a fitted effect of over 55% in size)
Outline: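 MDA-kb2 cells (human breast carcinoma, stably carrying an MMTV-luciferase reporter responsive to AR and GR) were plated at 3,000 cells/well and preincubated 5 hr at 37C, then given compound plus R1881 agonist for 16 h. ONE-Glo luminescence was read.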

Measured: Potency

O=C1CCCCCCCCCCCCCC1
not listed: [14] | [15] | [16] | [17] | [18] | [19]
inactive: all other assays above

Nc1nc(/C(=C/CC(=O)O)C(=O)N[C@@H]2C(=O)N3C(C(=O)O)=CCS[C@H]23)cs1
not listed: [1] | [17] | [18] | [19]
inactive: all other assays above

COC1=C(OC)C(=O)C(C/C=C(\C)CC/C=C(\C)CC/C=C(\C)CC/C=C(\C)CC/C=C(\C)CC/C=C(\C)CC/C=C(\C)CC/C=C(\C)CC/C=C(\C)CCC=C(C)C)=C(C)C1=O
not listed: [5] | [14] | [17] | [18] | [19]
inactive: all other assays above

Nc1cc(Cl)c(NC2=NCCN2)c(Cl)c1
not listed: [14] | [15] | [17] | [18] | [19]
inactive: all other assays above

CC(C)(Oc1ccc(C2CCCc3ccccc32)cc1)C(=O)O (stereo unspecified)
not listed: [5] | [11] | [14]
inactive: all other assays above

COc1ccc(/C=N/NC(=O)c2ccncc2)c(C(=O)O)c1OC
not listed: [9] | [14] | [17] | [18] | [19]
inactive: all other assays above

CC(C)=CCC/C(C)=C/CC/C(C)=C/CC/C(C)=C/CC1=C(C)C(=O)c2ccccc2C1=O
active: [11] 29.8 µM and 10.6 µM
inactive: [1] | [2] | [3] | [4] | [5] | [6] | [7] | [10] | [12] | [13]

O=C(O)c1cc(O)c2c(c1)[C@H]([C@H]1c3cc(C(=O)O)cc(O)c3C(=O)c3c(O[C@@H]4O[C@H](CO)[C@@H](O)[C@H](O)[C@H]4O)cccc31)c1cccc(O[C@@H]3O[C@H](CO)[C@@H](O)[C@H](O)[C@H]3O)c1C2=O
not listed: [7] | [12] | [14] | [17] | [18] | [19]
inactive: all other assays above

CCC(O)c1ccccc1 (stereo unspecified)
not listed: [6] | [7] | [11] | [12] | [14] | [17] | [18] | [19]
inactive: all other assays above

— PubChem BioAssay (Tox21)
